Bioassay records: PubChem BioAssay, National Center for Advancing Translational Sciences (NCATS)
Pf Dd2 inh – blocks in vitro growth of P. falciparum Dd2 | Potency, µM (series often up to 28.9 µM), for inactives: at the highest dose activity, negative = inhibition, usual class: inhibitors | 120,000 tested, 4.3% active | P. falciparum Dd2 growth, SYBR Green, 72 h; active means well fitted inhibition curve with a large enough effect;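 further: plate controls were DMSO vehicle for no effect and reference drug for full effect; nearly all actives have a fitted effect of over 65% in size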
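Readout: SYBR Green fluorescence, 485 nm excitation, 535 nm emission, after ~16 h lysis at 37C. Before that, Dd2-infected red cells (2.5% hematocrit) grew 72 h with compound, 29 uM top final concentration.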
* = called active by the depositor; i = inactive; [ ] = dose if it differs, or a comment. The entries come from a sample that favours hits as a whole. Potency means the concentration at half of the fitted maximal effect.

SMILES	Pf Dd2 inh
Cc1noc([C@H]2CCN(C(=O)Cc3c[nH]c4ccccc34)C[C@H]2NC(=O)C2CC2)n1	-23%
CNC(=O)[C@@H]1CN(C(=O)c2ccc(OC)nc2OC)C[C@H]1c1n[nH]c(C)n1	9%
COc1cccc(-c2noc(CC3CCN(C(=O)c4cc(OC)c(OC)c(OC)c4)CC3)n2)c1	-6%
CN(C)Cc1ccc(-c2cc(-c3cn[nH]c3)c3cncn3c2)cc1	11%[44.1 µM]
CCc1c(C)sc2c1CCN(Cc1cccc(OC)c1)C2c1ccccc1 (centres undefined)	7.9µM*
COCCOC1CCN(C(=O)c2ccc3oc(-c4cccc(F)c4)nc3c2)CC1	-6%
CN(C)C1CCN(c2ccc(C(=O)N3CCC(N4CCOCC4)CC3)cn2)C1 (centres undefined)	2%
Cc1cccc(-c2noc([C@@H]3C[C@@H](O)CN3Cc3ccccn3)n2)c1	i
C[C@]1(CO)[C@H]2Cc3sc(NC(=O)COc4ccccc4)nc3[C@@H](CC(=O)O)[C@]2(C)CC[C@H]1O	-1%
C[C@@H](NC(=O)Nc1ccccc1)c1onc(-c2ccc(Cl)cc2)c1C(=O)O	23%[44.1 µM]
COC(=O)c1ccccc1NC(=O)N(Cc1ccc(C)cc1)Cc1cccn1-c1nnc(N2CCCC2=O)s1	2%
COc1ccc(Br)cc1CNC(=O)CSc1n[nH]c(-c2ccccc2)n1	3%
COc1ccc(CCN2CC(C(=O)NCCc3ccc(C)cc3)CC2=O)cc1OC (centres undefined)	24%
CCN(Cc1nccn1C)C(=O)c1cc(-c2cnc(N)nc2)nc2c(C)cccc12	-20%
Cc1nc(SCC(=O)Nc2ccc(C)c(Cl)c2)cc(-c2ccccc2)n1	2%
O=C([C@@H]1C[C@H](Oc2cccnc2)CN1C(=O)CCc1c[nH]c2ccccc12)N1CCOCC1	4µM*
NC(=O)c1cccnc1N1CCOC(CC(c2ccccc2)c2ccccc2)C1 (centres undefined)	7.9µM*
CC(CNC(=O)c1ccc(CSc2nc3ccncc3n2Cc2ccc(F)cc2)cc1)c1ccccc1 (centres undefined)	4.5µM*
O=C(NCc1nnc2c(-c3nc(C4CC4)no3)cccn12)c1cc(F)ccc1F	-23%
O=C(CCc1ccc(=O)[nH]n1)N1CCC2(CCCNC2=O)C1 (centres undefined)	-17%
CN(C)C(=O)c1cccc2c1CCN2C(=O)c1ccc(F)cc1	i
CCNC(=O)N1c2ccccc2CC1c1nc(C2CC2)no1 (centres undefined)	i[5.79 µM]
COCCN1C(=O)c2cccn2CC1CNS(=O)(=O)c1ccccc1 (centres undefined)	-16%
c1ccc(OCc2cc(CC3(NCc4cccc5c4OCO5)COC3)no2)cc1	i
CCc1ccc(CNC(=O)c2cc3c(s2)-c2ccccc2OC3)cc1	11%
SMILES	Pf Dd2 inh
Cc1ccc(C(=O)CCc2nc(C3CC(=O)N(C4CCCCC4)C3)no2)cc1 (centres undefined)	i
O=C(Nc1ccc(F)cc1)Nc1csc2c1CCCC2	10µM*
COc1ccc(-c2nc3c(c(-c4ccccc4)n2)CN(C(=O)c2ccccc2Cl)CC3)cc1	10µM*
Cc1ccc(NC(=O)C2Cc3ccccc3N2C(=O)c2ccccc2)cc1Cl (centres undefined)	43%
Cc1cnc(CC2CCN(C(=O)Cc3cccc(F)c3)CC2)n1CC1CC1	-3%
CCOc1ccc(CCNC(=O)CCc2c(C)nc3c(c(C)nn3-c3ccc(C)c(C)c3)c2C)cc1	3%
CCOC(=O)c1[nH]c(C)c(CCC(=O)N2CCN(c3cc(C)ccc3C)CC2)c1C	0.63µM*
COc1ccc(C2=NOC3(CCN(C(=O)c4ccc(C)cc4)C3)C2)cc1 (centres undefined)	i
Cc1ccccc1C(=O)Nc1sc2c(c1C(=O)N1CCCCC1)CCC(C(C)(C)C)C2 (centres undefined)	5.6µM*
COc1cc(F)ccc1-c1cc(-c2cn[nH]c2)c2cncn2c1	i
COC(=O)N1CCC2(CC1)C(=O)NN=C2C1CC1	9%[44.1 µM]
COCCNC(=O)C1CC(c2ccccc2)CN(C(=O)c2ccccc2)C1 (centres undefined)	-8%
COc1ccccc1C(=O)N1c2ccccc2C(C)(c2ccc(Cl)cc2)CC1(C)C (centres undefined)	8.9µM*
Fc1ccccc1CNC[C@H]1Cn2cc(-c3ccccc3)nc2CO1	i
COc1cccc(NC(=O)C2CC(=O)N(c3n[nH]c4cccc(F)c34)C2)c1 (centres undefined)	-18%
COc1ccc(-c2noc([C@@H]3CCCN3C(=O)c3cccc(C)c3)n2)cc1	-7%
Cn1cc(C(=O)N2CCC(c3noc(-c4ccccc4)n3)C2)cn1 (centres undefined)	16%[5.79 µM]
C=CCn1cc2c3c(cccc31)[C@H](CC(C)C)N[C@H](C(=O)NCc1ccccc1)C2	7.1µM*
Cc1c(CC(=O)NC2CCOC2=O)c2c(n1Cc1ccccc1F)CCCC2=O (centres undefined)	-7%
Cc1ccc(-c2ncc(C(=O)Nc3cc(F)cc(F)c3)c(-c3ccncc3)n2)cc1	-28%
O=C1NC(=NC2CCCC2)C2(CCN([S+](=O)([O-])c3cccc(C(F)(F)F)c3)C2)N1c1cc(F)cc(F)c1 (centres undefined)	14%
